Source: PubChem (National Center for Advancing Translational Sciences (NCATS))
Shown are actives, neighbours in structure and some others; about 2.9% of the full set was active somewhere.
ATXN viability: viability counter-screen for ATXN expression inhibitors. S2 cells (HEK-293 line with an ATXN2-luciferase reporter) viability, CellTiter-Fluor protease fluorescence, 24 h. Potency, µM (titrated, usually from 56.7 µM), usual class: cytotoxic. hit rate 0.49% among 400,000. AID 651635; note: nearly all actives have a fitted effect of over 40% in size
Nrf2 activator: Nrf2 pathway activation; AREc32 ARE-luciferase reporter (MCF7-derived line), luminescence, 24 h; Potency, µM (titrated, usually from 46.1 µM), for the others: top-dose activation, actives largely listed as activators; hit rate 0.31% among 410,000; note: % of control where 0% means no effect; nearly all actives have a fitted effect of over 65% in size
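ARE activation measured as luciferase luminescence (Steady-Glo, 30 min RT) in AREc32_Fluc cells after 24 hr compound exposure at 37 deg C, 5% CO2; cells seeded overnight at 1000/well in OPTI-MEM, 5% FBS.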
Nrf2 inh: inhibitors of Nrf2 signaling; AID 504444; A549 ARE-Fluc reporter, luciferase luminescence, 18-24 h; hit rate 2.1% among 360,000; Potency, µM (highest dose often 46 µM), for inactives: at the top dose activity change, negative = inhibition, usual class: inhibitors; note: % is set by controls: 0 for no effect and ±100 for the full control effect; nearly all actives have a fitted effect of over 60% in size
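Quantitative HTS in A549 cells stably bearing an antioxidant response element-firefly luciferase construct. Inhibition of Nrf2-driven transcription was scored by luminescence after 18-24 h of compound exposure at 37 °C.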
A549 viability: counter-screen for Nrf2 inhibitors: cytotoxicity in A549 cells | A549 ARE-Fluc cells, CellTiter-Fluor viability, 18-24 h | AID 504648 | Potency, µM (series often up to 46 µM), without a hit: at the top dose activity change, negative = cytotoxicity, usual class: inhibitors | hit rate 0.16% among 390,000; note: % is set by controls: 0 for no effect and ±100 for the full control effect
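A549 ARE_Fluc cells in 5% FBS OPTI-MEM were exposed to compounds in concentration-response for 18-24 h at 37 deg C. Viability was read by CellTiter-Fluor fluorescence (Ex 405/Em 525) after 30 min, before the luciferase read.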
ATXN2 expr inh: ATXN2 expression inhibition; hit rate 0.72% among 360,000; Potency, µM (top dose mostly 57 µM), without a hit: at the top dose activity change, negative = inhibition, hits mostly inhibitors; AID 1745845; HEK-293 ATXN2-luciferase reporter, luminescence, 24 h; note: % is set by controls: 0 for no effect and ±100 for the full control effect; nearly all actives have a fitted effect of over 55% in size
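ATXN2-luciferase reporter cells (luciferase flanked by upstream and downstream ATXN2 gene portions) were treated 24 h at 37 °C with compounds at up to 57 uM. SteadyGlo luminescence gave expression; GF-AFC fluorescence gave viability.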
* = called active by the depositor; i = inactive; ? = inconclusive; / = not tested or not shown; ! = not active in a repeat; [ ] = dose if it differs, or a comment. Calls come from the whole dose curve; as a rule, active = well fitted curve in the direction sought with a large enough effect; inconclusive = small, poorly fitted or top-dose-only effect, or another doubt; inactive = no such curve, though single readings can be large; an effect the other way counts as inactive or inconclusive. Potency is the fitted concentration of half-maximal effect.

SMILES | ATXN viability | Nrf2 activator | Nrf2 inh | A549 viability | ATXN2 expr inh
CC(C)(C)c1ccc(C(=O)N2CCCCC2CCN2CCCCC2)cc1 (stereo unspecified) | / | -0.8% | 20.2% | -8.9% | /
O=[N+]([O-])c1cc(S(=O)(=O)Nc2ccccc2)ccc1NCc1ccccc1 | i | 2.0% | -0.6% | 0.5% | 4.0%
Cc1cccc2c(N)c3c(nc12)CCCC3 (tested in a mixture with another compound) | ? | 0.2% | 6.2% | ? | ?
CC(Sc1nc(N)c2c3c(sc2n1)CSC(C)(C)C3)C(=O)Nc1ccccc1 (stereo unspecified) | ? | 3.7% | 18.4µM* | ? | -10.2%
CC1(C)CC(=O)C=C(C(=O)N2CCCC(C(=O)c3cc(F)ccc3F)C2)O1 (stereo unspecified) | i | 1.2% | / | / | /
Cc1ccc2c(c1)sc(-c1ccc(N(C)C)cc1)[n+]2C | ? | 8.1% | 2.06µM* | ? | /
CCOc1cc(C(C#N)N2CCCCC2)ccc1OC (stereo unspecified) | i | -0.4% | 1.9% | -12.0% | 7.3%
CCC(=O)OCC(=O)[C@@]1(OC(=O)CC)[C@H](C)C[C@H]2[C@H]3[C@H]([C@@H](O)C[C@@]21C)[C@@]1(C)C=CC(=O)C=C1C[C@H]3Cl | i | / | / | / | /
CC(=O)c1c(C)[nH]c(C(=O)OCC(=O)Nc2cccnc2Cl)c1C | i | 3.3% | 25.9µM* | 4.2% | 1.5%
Cc1cc(C)c2c(=O)[nH]c(SCC(=O)NCCc3ccccc3)nc2n1 | i | 0.0% | 5.4% | 0.8% | 2.4%
CCC(C)(C)NC(=O)c1ccc(Br)o1 | i | -0.6% | -10.9% | -2.7% | 2.8%
CC1CN(C(=O)C2(C)CC2(Cl)Cl)CC(C)O1 (stereo unspecified) | ? | -0.9% | 5.6% | -5.2% | -2.7%
CCN(CC(=O)NC1CCS(=O)(=O)C1)Cc1nc2c(Br)cc(Br)cc2c(=O)[nH]1 (stereo unspecified) | i | 0.4% | 12.9% | 1.2% | -34.9%
C=CCC[C@@H](Cc1ccc(F)cc1)C(=O)OC[C@H](Cc1c[nH]c2ccccc12)NC(=O)[C@H](CC=C)CC(=O)N(CCO)Cc1ccccc1 | 22.4µM* | -1.3% | ? | ? | -17.4%
COc1ccc(C(=O)Nc2ccc(NC(=O)c3cccs3)c(OC)c2)cc1Cl | ? | 0.4% | 9.2µM* | -17.1% | ?
CC(=O)NC(c1ccc2ccccc2c1)c1ccc2cccnc2c1O (stereo unspecified) | i | 0.1% | 14.6µM* | -20.4% | 2.82µM*
COc1cc(OC)c(OC)cc1CCC(C)NCCC(c1ccccc1)c1ccccc1 (stereo unspecified) | 15.8µM* | -2.7% | -0.5% | 3.5% | /
Cc1cc(C)cc(OCC(=O)N/N=C/c2ccc([N+](=O)[O-])o2)c1 | ? | 3.6% | 20.6µM* | ? | ?
O=C(Cc1ccccc1)N1CCN(c2ccc([N+](=O)[O-])cc2)CC1 | ? | -0.3% | 25.9µM* | -21.3% | -13.6%
O=C1C2C3C=CC(C3)C2C(=O)N1Cc1cccnc1 (stereo unspecified) | i | -0.2% | -5.6% | 2.2% | 1.6%
Cc1cc(Br)ccc1NC(=O)CN(C)C(=O)C1CCN(c2ncnc3sc(C)c(C)c23)CC1 | ? | -0.3% | ? | 20.6µM* | ?
COc1cc(NC(=O)COc2ccccc2[N+](=O)[O-])ccc1NC(=O)c1cccs1 | 12.6µM* | 3.9% | ? | -15.5% | ?
Cc1ccc2c(c1)[C@H]1[C@H](CO2)[C@H](c2ccccc2)[C@]2(C)C(=O)N(C)CC(=O)N12 | i | 1.7% | 20.6µM* | -6.8% | -9.8%
CCCc1cc(C(=O)Nc2ccc(C(=O)c3ccccc3)cc2)n(C)n1 | i | -0.5% | 20.6µM* | ? | -38.4%
CCOC(=O)c1c(C)[nH]c(C(=O)C(C)Cl)c1C (stereo unspecified) | i | 17.8µM* | -11.2% | -2.0% | -2.0%
SMILES | ATXN viability | Nrf2 activator | Nrf2 inh | A549 viability | ATXN2 expr inh
Cc1ccc(-n2nc3c4c(cccc4c2=O)-c2ccccc2-3)cc1 | ? | 5.0% | ? | 16.4µM* | ?
CC1(C)CC(=O)C2=C(C1)OC1=C(C(=O)CC(C)(C)C1)C2c1ccc(O)cc1O | ? | -3.1% | / | 17.8µM* | -31.6%
COc1ccc(S(=O)(=O)Nc2ccc(-c3cn4c(C)csc4n3)cc2)cc1 | i | 0.6% | / | -0.4% | 6.3%
Cc1ccc(S(=O)(=O)Nc2cc(Cl)c(O)c3ncccc23)cc1 | i | 6.0% | 20.6µM* | -23.4% | 11.2µM*
Cc1cc(C)c(C#N)c(OCC(=O)c2ccc(Br)cc2)n1 | i | 6.31µM* | 2.6% | -2.6% | 12.4%
CC1CCN(C(=O)CSc2nnc3c(n2)[nH]c2ccccc23)CC1 | i | 0.4% | 8.2µM* | -24.5% | -20.3%
O=c1cc(-c2ccc(F)cc2)oc2ccccc12 | i | 11.2µM* | 11.0% | 1.3% | 38.0%
O=C(N/N=C/c1ccc(Cl)cc1Cl)Nc1ccccc1 | ? | -0.1% | -25.6% | -6.6% | 15.4%
Cc1cc(/C=C2/C(=N)N3C(=NC2=O)SN=C3S(C)(=O)=O)c(C)n1-c1ccc(F)cc1 | ? | -0.3% | 18.0% | ? | /
Cc1ccsc1CN(C(=O)c1oc2ccccc2c1C)C1CCS(=O)(=O)C1 (stereo unspecified) | / | 6.6% | ? | -11.1% | /
Clc1ccccc1-c1nc(-c2cccnc2)no1 | i | ? | ? | -28.5% | 95.1%
CCOC(=O)C(=Cc1ccc(-n2cncn2)cc1)C(=O)OCC | ? | ? | 18.4µM* | ? | ?
Cc1cc(C)c(S(=O)(=O)N2CCN(C(=O)C3CC3)CC2)c(C)c1 | i | 0.4% | -5.4% | 1.6% | -10.0%
COc1ccc(S(=O)(=O)N2CCN(CC(=O)N3CCc4ccccc4C3)CC2)cc1OC | i | -0.2% | ? | -6.8% | /
O=C(Nc1nc2cc3c(cc2s1)OCCO3)c1ccco1 | ? | -2.5% | ? | -7.7% | 8.91µM*
O=C(c1cc(COc2ccc(F)cc2F)on1)N1CC2C[C@@H]3CC1C[C@H](C2)C3 | i | 1.0% | ? | 0.0% | 15.9%
Cc1ccc(-n2c(-c3ccccc3)c[n+]3c2CCc2ccccc2-3)c(C)c1 | i | 10.2% | 4.11µM* | ? | ?
CC(Oc1cccc(Cl)c1)C(=O)Nc1nc(-c2ccccn2)cs1 (stereo unspecified) | / | ? | 16.4µM* | ? | -35.9%
Cc1ccccc1NC(=O)c1sc2nc(-c3ccncc3)ccc2c1N | i | -0.7% | 25.9µM* | -8.2% | 20µM*
O=c1c(Cl)c(N/N=C/c2ccc(Br)cc2)cnn1-c1ccccc1 | ? | 7.08µM* | ? | -20.3% | ?
O=C(NCC1OCCc2ccccc21)c1ccco1 (stereo unspecified) | i | 11.2µM* | ? | 4.3% | 5.9%
CC1CCC/C=C/C(=O)c2c(O)cc(O)cc2CC(=O)O1 (stereo unspecified) | 11.2µM* | -3.1% | 5.8µM* | 13µM* | 10µM*
Cc1ccc(C)c(NS(=O)(=O)c2cc(C(=O)NCCC3=CCCCC3)ccc2C)c1 | ? | 0.3% | 20.6µM* | ? | ?
